The supplement of paper PMC12669032

The molecules below were run on Fusobacterium nucleatum subsp. animalis (assay: growth AUC relative to DMSO control (median of replicates) (fraction); higher = more growth (less inhibition), active = hit call of the paper). Settings: 20 µM; 24 h;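 active = AUC reduced over 20% with Padj below 0.05 in at least 2 of 3 replicates; inactive = otherwise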.
Method in brief: (§1)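 Starting at OD600 0.05, gut bacterial monocultures in mGAM were grown anaerobically at 37 °C with 20 µM compound (1% DMSO) under pierced gas-permeable seals. OD600 was read every hour for 24 h, and the lowest OD of each curve was set to 0. Area under the growth curve was normalised to the plate median of solvent-only wells, or to row and column medians on the industrial chemical plate, and the median of three biological replicates grown on separate days is given.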
In the case of `CCOP(=O)(NC(C)C)Oc1ccc(SC)c(C)c1` (stereo unspecified), the “growth AUC” value is reported as 0.903 (inactive). `[CH3][Hg][Cl]` was tested, and the “growth AUC” value was 0.956 (inactive). For `ClC1=C(Cl)C2(Cl)C3COCC3C1(Cl)C2(Cl)Cl` (stereo unspecified), the “growth AUC” value was 1.12 (inactive). For `c1cc2c3c(cccc3c1)CC2`, the “growth AUC” value was 1.07 (inactive). In the case of `CO/N=C(/C(=O)OC)c1ccccc1COc1ccccc1C`, the “growth AUC” value is reported as 1.02 (inactive). `O=C(Nc1ccc(F)cc1F)c1cccnc1Oc1cccc(C(F)(F)F)c1` was tested, and the “growth AUC” value was 0.939 (inactive). In the case of `ClC1=C(Cl)[C@]2(Cl)[C@@H]3[C@@H]4C[C@@H]([C@H]5O[C@@H]45)[C@@H]3[C@@]1(Cl)C2(Cl)Cl`, the “growth AUC” value is reported as 0.881 (inactive). In the case of `CC1(C)CCC(Cc2ccc(Cl)cc2)C1(O)Cn1cncn1` (stereo unspecified), the “growth AUC” value is reported as 1.08 (inactive). With `CC(C)(C)C(O)C(Cc1ccc(Cl)cc1Cl)n1cncn1` (mixture of isomers) the “growth AUC” value was 0.963 (inactive). In the case of `CC1(C)C(C=C(Cl)Cl)C1C(=O)OCc1cccc(Oc2ccccc2)c1` (mixture of isomers), the “growth AUC” value is reported as 0.954 (inactive). For `O=[N+]([O-])C(Br)(CO)CO`, the “growth AUC” value was 1 (inactive). For `COc1cc(OC)nc(NC(=O)NS(=O)(=O)c2ncccc2C(=O)N(C)C)n1`, the “growth AUC” value was 1.05 (inactive). `COC(=O)c1ccccc1S(=O)(=O)NC(=O)Nc1nc(C)cc(C)n1` was tested, and the “growth AUC” value was 1 (inactive). With `CCS(=O)(=O)c1nc2ccccn2c1S(=O)(=O)NC(=O)Nc1nc(OC)cc(OC)n1` the “growth AUC” value was 0.977 (inactive). With `COc1cc(OC)nc(NC(=O)NS(=O)(=O)c2cc(NC=O)ccc2C(=O)N(C)C)n1` the “growth AUC” value was 1.06 (inactive). `O=C(Nc1ccccc1)Nc1cnns1` was tested, and the “growth AUC” value was 0.955 (inactive). With `CCSCCSP(=S)(OC)OC` the “growth AUC” value was 1.05 (inactive). For `Clc1cc(Cl)c(Cl)cc1Cl`, the “growth AUC” value was 1.15 (inactive). `COP(=S)(OC)Oc1cc(Cl)c(Br)cc1Cl` was tested, and the “growth AUC” value was 0.952 (inactive). For `CC(C)C1(C)N=C(c2ncccc2C(=O)O)NC1=O` (stereo unspecified), the “growth AUC” value was 1.04 (inactive). With `O=c1oc2ccccc2c(O)c1C1CCCc2ccccc21` (stereo unspecified) the “growth AUC” value was 1.05 (inactive).

What follows are molecules tested on Lactobacillus gasseri in the same assay as above. Settings: 20 µM; 24 h.
Method in brief: as §1
For `COP(=S)(OC)Oc1ccc(S(N)(=O)=O)cc1`, the “growth AUC” value was 1.06 (inactive). `CCCCOC(=O)[C@@H](C)Oc1ccc(Oc2ccc(C#N)cc2F)cc1` was tested, and the “growth AUC” value was 0.87 (inactive). In the case of `CCC(C)(C)c1ccc(O)cc1`, the “growth AUC” value is reported as 0.957 (inactive). `CCCCCCCCCc1ccc(O)cc1` was tested, and the “growth AUC” value was 0.904 (inactive). With `CC(C)OC(=O)Nc1ccccc1` the “growth AUC” value was 1.13 (inactive). With `CCCCc1c(C)nc(NCC)nc1OS(=O)(=O)N(C)C` the “growth AUC” value was 0.931 (inactive). For `CCOP(=S)(OCC)Oc1cc(-c2ccccc2)on1`, the “growth AUC” value was 0.886 (inactive). For `C=CC(N)=O`, the “growth AUC” value was 1.01 (inactive). With `CC(C)C(C(=O)OC(C#N)c1cccc(Oc2ccccc2)c1)c1ccc(OC(F)F)cc1` (stereo unspecified) the “growth AUC” value was 1.01 (inactive). With `Oc1ccccc1-c1ccccc1` the “growth AUC” value was 1.08 (inactive). In the case of `FC(F)C(F)(F)OCC(Cn1cncn1)c1ccc(Cl)cc1Cl` (stereo unspecified), the “growth AUC” value is reported as 0.912 (inactive). With `Nc1ccc(Cc2ccc(N)c(Cl)c2)cc1Cl` the “growth AUC” value was 1.04 (inactive). With `Nc1cccc(Cl)c1Cl` the “growth AUC” value was 1.05 (inactive). `COC(=O)NS(=O)(=O)c1ccc(N)cc1` was tested, and the “growth AUC” value was 0.848 (inactive). `CC(C)=CC1C(C(=O)OCc2cccc(Oc3ccccc3)c2)C1(C)C` (mixture of isomers) was tested, and the “growth AUC” value was 0.767 (inactive). For `COP(=S)(OC)SCC(=O)N(c1ccc(Cl)cc1)C(C)C`, the “growth AUC” value was 1.03 (inactive). With `CC(=O)O.CC(=O)O.CC(=O)O.NC(N)=NCCCCCCCCNCCCCCCCCN=C(N)N` the “growth AUC” value was 0.89 (inactive). For `N#Cc1c(Cl)c(Cl)c(Cl)c(C#N)c1Cl`, the “growth AUC” value was 0.558 (active). With `CCOP(=O)(NC(C)C)Oc1ccc(SC)c(C)c1` (stereo unspecified) the “growth AUC” value was 0.895 (inactive). In the case of `[CH3][Hg][Cl]`, the “growth AUC” value is reported as 0.99 (inactive). `ClC1=C(Cl)C2(Cl)C3COCC3C1(Cl)C2(Cl)Cl` (stereo unspecified) was tested, and the “growth AUC” value was 1.01 (inactive). In the case of `c1cc2c3c(cccc3c1)CC2`, the “growth AUC” value is reported as 1.05 (inactive). For `CO/N=C(/C(=O)OC)c1ccccc1COc1ccccc1C`, the “growth AUC” value was 1.01 (inactive). In the case of `O=C(Nc1ccc(F)cc1F)c1cccnc1Oc1cccc(C(F)(F)F)c1`, the “growth AUC” value is reported as 0.891 (inactive). `ClC1=C(Cl)[C@]2(Cl)[C@@H]3[C@@H]4C[C@@H]([C@H]5O[C@@H]45)[C@@H]3[C@@]1(Cl)C2(Cl)Cl` was tested, and the “growth AUC” value was 0.999 (inactive).
